Assay outcomes deposited in PubChem BioAssay by National Center for Advancing Translational Sciences (NCATS).
Compounds with a hit are over-represented: about 0.5% of the library has one in this group of screens.
TR SRC2 fluor cs: Total Fluorescence Counterscreen for Inhibitors of the Interaction of Thyroid Hormone Receptor and Steroid Receptor Coregulator 2 | TRb/SRC2 Texas Red total fluorescence interference | AID 1479, 2009 | Potency, µM (series often up to 106 µM) | 0.29% of 280,000 active; active means well fitted curve in either direction with a large enough effect; inconclusive means small, poorly fitted or top-dose-only effect
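Flags fluorescent or light-absorbing compounds by total fluorescence, S + 2P, at 555 nm excitation and 632 nm emission. Mixture: 20 nM Texas Red SRC2 peptide, 0.6 uM human TRb LBD, 1 uM T3, 5% DMSO; compound exposure 5 h at ambient temperature.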
MLL CXXC-DNA inh: qHTS Fluorescence Polarization Assay for Inhibitors of MLL CXXC domain - DNA interaction. Histone-lysine N-methyltransferase 2A (Homo sapiens), Q03164. MLL-CXXC / FITC-HOXA9 DNA fluorescence polarization. Potency, µM (doses to about 115 µM), most hits filed as inhibitors. 0.037% of 290,000 active. AID 2662, 2010; active means well fitted inhibition curve with a large enough effect in the polarisation, with a control signal flat, not every such curve was filed as active; inconclusive means small, poorly fitted or top-dose-only effect, or effect the other way, or a change in a side signal; inactive means no such curve, though single readings can be large or run the other way; the % refers to the polarisation
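Fluorescence polarization: 7 uM MLL-CXXC (stock) preincubated 5 min with compounds, then 50 nM fluorescein-HOX-A9 DNA (stock) added; 30 min ambient. Buffer 50 mM Tris-HCl pH 7.5, 50 mM NaCl, 1 mM DTT, 0.05% BSA.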
RGS12 GoLoco inh: qHTS Assay for Inhibitors of RGS12 GoLoco Motif Activity (Red Fluorophore); Guanine nucleotide-binding protein G(i) subunit alpha-1 (Homo sapiens), P63096; Gai1:RGS12 GoLoco peptide FP, rhodamine, 10 min; Potency, µM (titrated, usually from 61.6 µM), hits mostly inhibitors; 0.44% of 230,000 active; active means well fitted inhibition curve with a large enough effect, not every such curve was filed as active; inactive means no such curve, though single readings can be large or run the other way; further: nearly all actives have a fitted effect of over 30% in size
Menin-MLL FL inh: qHTS Assay for Inhibitors Targeting the Menin-MLL Interaction in MLL Related Leukemias: Competition With Fluorescein Labeled MLL-derived Peptide. Fluorescence polarization, fluorescein-MLL peptide displacement from menin. FP activity change, % at 61.4 µM. 290,000 tested, under 10 active; active means well fitted curve in the direction sought with a large enough effect in the polarisation, not every such curve was filed as active; inconclusive means small, poorly fitted or top-dose-only effect, or effect the other way, or a change in a side signal; inactive means no such curve, though single readings can be large or run the other way; the % refers to the polarisation
TRb-SRC2 inh: qHTS for Inhibitors of the Interaction of Thyroid Hormone Receptor and Steroid Receptor Coregulator 2 | Thyroid hormone receptor beta (Homo sapiens), P10828 | TRbeta-SRC2 peptide binding, fluorescence polarization; receptor liganded with 1 µM T3 | Potency, µM (titrated, usually from 106 µM), hits mostly inhibitors | 0.065% of 280,000 active; active means well fitted inhibition curve with a large enough effect; inconclusive means small, poorly fitted or top-dose-only effect, or effect the other way; further: nearly all actives have a fitted effect of over 50% in size
Target sequence (P10828 whole entry, looked up): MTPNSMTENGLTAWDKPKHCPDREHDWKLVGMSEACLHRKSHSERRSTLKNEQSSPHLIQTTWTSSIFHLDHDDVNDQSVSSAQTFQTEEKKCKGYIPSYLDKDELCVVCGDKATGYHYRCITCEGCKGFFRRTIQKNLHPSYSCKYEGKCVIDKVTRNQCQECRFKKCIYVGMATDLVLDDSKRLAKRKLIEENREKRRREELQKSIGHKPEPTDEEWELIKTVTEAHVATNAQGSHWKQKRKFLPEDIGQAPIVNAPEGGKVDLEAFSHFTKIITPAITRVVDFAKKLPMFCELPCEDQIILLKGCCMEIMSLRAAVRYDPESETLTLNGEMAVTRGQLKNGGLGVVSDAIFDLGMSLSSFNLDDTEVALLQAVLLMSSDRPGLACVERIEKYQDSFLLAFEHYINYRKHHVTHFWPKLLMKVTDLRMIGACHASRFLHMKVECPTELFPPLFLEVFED
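Read-out is fluorescence polarization (555 nm excitation, 632 nm emission) of a Texas Red SRC2 coactivator peptide; loss of signal reflects blocked binding to human TRb ligand-binding domain in the presence of 1 uM T3.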
Menin MLL FP TR: qHTS Assay for Inhibitors Targeting the Menin-MLL Interaction in MLL Related Leukemias: Competition With Texas Red Labeled MLL-derived Mutant Peptide; O00255; AID 1768, 2009; Potency, µM (titrated, usually from 61.6 µM), hits mostly inhibitors; Menin + Texas Red MLL mutant peptide, fluorescence polarization; 0.23% of 270,000 active; active means well fitted inhibition curve with a large enough effect in the polarisation, with a control signal flat, not every such curve was filed as active; inconclusive means small, poorly fitted or top-dose-only effect, or effect the other way, or a change in a side signal; inactive means no such curve, though single readings can be large or run the other way; the % refers to the polarisation
Hits are given with their value; 0 = inactive; ? = inconclusive; - = not tested or not shown; ! = a repeat was not active; [ ] = remark or other dose.

SMILES	TR SRC2 fluor cs	MLL CXXC-DNA inh	RGS12 GoLoco inh	Menin-MLL FL inh	TRb-SRC2 inh	Menin MLL FP TR
O=C1CCC(C2CCCCC2)CC1	0	-	-	-	0	-
CCOC(=O)c1cccc(Nc2cc(-c3ccccc3)ncn2)c1	0.316µM[quencher]	-	-	-	0	-
O=C(O)CCCNc1cc(N2CCC3(CC2)OCCO3)c2noc3c2c1C(=O)c1ccccc1-3	45µM[fluorescent]	?	0	?	22µM	?
CC[C@@H](C)[C@@H](CO[C@@H](Cc1ccccc1)C(=O)N[C@@H](CCS(C)(=O)=O)C(=O)OC(C)C)NC[C@@H](N)CS	0	-	0	0	0	0
N[C@H](Cc1ccc(O)c(O)c1)C(=O)O	28.2µM![quencher]	0	0	0	0	?
CCOc1ccccc1NC(=O)CN(CCc1ccccc1)S(=O)(=O)c1ccc(C)cc1	0.032µM[quencher]	-	-	-	0	-
CCn1c(/C=C/N(C(C)=O)c2ccccc2)[n+](CC)c2ccc(Cl)cc21	0	0	1.8µM	0	0	0
COC(=O)C1=C[C@@H](C(=O)OC)[C@@H]2C3=C(C(=O)C2(C)C)[C@H](c2ccccc2)[C@@H]2C(=O)N(c4ccccc4)C(=O)[C@@H]2[C@@H]3C1	0	-	-	?	0	0
O=C(COC(=O)CCC1CCCC1)Nc1nc2c(F)c(F)c(F)cc2s1	0	0	-	0	0	25µM
Cc1ccc2[nH]c(=O)c(CN(C(=O)c3cccc([N+](=O)[O-])c3)C(C)(C)C)cc2c1	0	?	0	0	0	-
CN1[C@H](CC(=O)c2ccccc2)CCC[C@H]1C[C@@H](O)c1ccccc1	0	-	0	-	0	-
COc1ccc(CCNC(=O)c2ccc3nc(-c4ccco4)c(-c4ccco4)nc3c2)cc1OC	11.2µM[quencher]	0	0	0	?	?
CCCOP(=O)(c1ccc(N(C)C)cc1)C(Nc1ccccc1)c1ccc(N(C)C)cc1 (centres undefined)	32µM[quencher]	0	0	0	0	0
CCOC(=O)/C(C(=O)Nc1ccccc1Cl)=C1/NC(C)(C)Cc2ccccc21	0	0	0	0	0	0
Cc1ccc(Cl)cc1N1CCN(S(=O)(=O)c2ccc3c(c2)CC(C)N3C(=O)C2CCC2)CC1 (centres undefined)	16µM[quencher]	-	-	-	0	-
COc1ccc2[nH]c(-c3ccc(F)cc3F)cc(=O)c2c1	0	-	0	0	0	0
Nc1ncc(O)c(N)n1	0	-	-	0	0	0
Cc1ccc(N=Nc2c(O)ccc3ccccc23)c(C)c1	45µM[fluorescent]	-	-	-	40µM	-
COc1ccc(C(=O)NC(=S)NNC(=O)Cc2cccs2)cc1	0	0	0	0	0	0
COc1cc([N+](=O)[O-])c2ncsc2c1	0	0	0	0	0	0
Cc1ccc(NC(=O)CCCCCCCCCCC2COCCO2)c(C)c1 (centres undefined)	0.025µM[quencher]	0	0	0	?	0
O=[N+]([O-])/C=C\c1cc2ccccc2[nH]1	-	-	0[14.2 µM]	-	-	-
CCOC(=O)C(CCc1ccccc1)NC(C)C(=O)N1C(C(=O)O)CC2CCCC21 (centres undefined)	0	-	0	0	0	0
Cc1cccn2c(=O)c(C(=O)NCCCN3CCCCC3C)c(O)nc12 (centres undefined)	18µM[quencher]	0	-	0	0	0
Cc1ccc2c(c1)S/C(=C/c1ccc[n+](C)c1)N2CCO	0	0	8.9µM	0	0	0
SMILES	TR SRC2 fluor cs	MLL CXXC-DNA inh	RGS12 GoLoco inh	Menin-MLL FL inh	TRb-SRC2 inh	Menin MLL FP TR
Cc1c2cccn2cc[n+]1C	0	0	8.9µM	0	0	0
COc1ccccc1NC(=O)c1sc2nc(-c3cc4cc(Cl)ccc4oc3=O)[nH]c(=O)c2c1C	18µM[quencher]	-	-	-	0	-
CCOc1ccc2nc(N3CCCC(C(=O)NCCc4ccc(SC)cc4)C3)sc2c1 (centres undefined)	39.8µM[quencher]	-	-	-	0	-
COc1cccc(-c2cc(C(F)(F)F)nc(-n3cccn3)n2)c1	0	0	0	0	0	0
CCCCN(CC)CCNC(=O)c1cc2c(-c3ccc(Cl)cc3)nn(C)c2s1	0	0	-	0	0	18µM
Cc1cccc(OCc2ccc(-c3nc(C#N)c(N4CCN(c5ccccc5)CC4)o3)o2)c1	6310µM[quencher]	-	-	-	0	-
CCCN(CCC)c1c([N+](=O)[O-])cc(C(F)(F)F)c(N)c1[N+](=O)[O-]	0	-	-	-	0	-
Cn1c(CNc2ccc(Cl)cc2)nc2ccccc21	0	0	0	0	0	0
CCN(CC)CCNC(=O)c1cc2c(-c3ccc(Cl)cc3)nn(C)c2s1	0	0	0	0	0	0
O=C(NCCCO)Nc1ccc2nc(-c3ccco3)c(-c3ccco3)nc2c1	14.1µM[quencher]	?	0	?	0	?
CC(C)c1ccc(N2C(=O)/C(=C/N(C)C)SC2=S)cc1	28µM[fluorescent]	?	0	?	?	-
COc1cc(-c2cc(OC)c3c(C)oc(C)c3c(=O)c2)ccc1OC(=O)c1cccc(Cl)c1	501µM[quencher]	-	-	-	?	-
CCCC(=O)Nc1ccc2c(c1)nc(CN1CCN(C(=O)OCC)CC1)n2C(C)C	100µM[quencher]	-	-	-	0	-
CC(O)c1n(C)c(Cl)c[n+]1C (centres undefined)	0	0	12.6µM	0	0	0
C[N+]1(CCCCCCC(=O)/C=N/O)CCCCCC1	0	0	13µM	0	0	0
CCCCN(CCCC)CCCCCCN(CCCC)CCCC	0	-	-	-	0	-
CCOCCOC(=O)c1ccc(NC(=O)/C=C/c2ccc(OC)c(OC)c2)cc1	0.89µM[quencher]	-	-	-	0	-
Cc1ccccc1NC(=O)c1cnc2sc(N3CCCC3)nn2c1=O	0	-	-	-	0	-
CCC(C)NC(=O)c1ccc(-n2c(-c3ccccc3)cc3c2CCCC3)cc1 (centres undefined)	1.8µM[quencher]	-	-	-	0	-
CCC1=NN2C(=N)/C(=C\c3ccc(SCc4ccco4)o3)C(=O)N=C2S1	?	?	0	?	0	?
O=C(O)c1cc([N+](=O)[O-])c(Sc2nc3ccccc3[nH]2)c([N+](=O)[O-])c1	-	0	-	0	-	0
CC(=O)O[C@H](C(=O)O[C@@H]1C[C@@H](CCC[C@H]2O[C@H](C(=O)OC(C)C)CC[C@@H]2C)O[C@@H](CC#N)C1)c1ccccc1	0	-	0	0	0	0
CCCCCSc1nc2sc3c(c2c(=O)n1-c1ccccc1)CCN(C(C)=O)C3	0.018µM[quencher]	-	-	-	0	-
O=C(O)c1ccc2c(c1)C(=O)OC2=O	0	-	-	-	0	-
Cc1ccc(NC(=O)CSc2nnc(-c3ccco3)c(-c3ccco3)n2)cc1	?	0	0	0	0	?
O=C(Nc1nnc(S(=O)(=O)N2CCCC2)s1)c1ccccc1Br	0.05µM[quencher]	0	-	0	0	0
